Results on 7 sequences are retold here after paper PMC7862700, “An all-to-all approach to the identification of sequence-specific readers for epigenetic DNA modifications on cytosine”.

Common to all, as to assay: DAPPL (digital affinity profiling via proximity ligation, sequencing); 10 mM Tris-HCl pH 7.5, 50 mM NaCl, 1 mM DTT, 4% glycerol, room temperature, 30 min; GST-TFs on glutathione beads, 16-mer random dsDNA library, 0.1% formaldehyde crosslink after washing; high values mean tight binding
Settings in all cases: protein: recombinant; tags: N-terminal GST; dsDNA, one strand shown

Assay [1] concerns the target T1, FLI1 (Homo sapiens, UniProt Q01543 1-452).
T1 sequence: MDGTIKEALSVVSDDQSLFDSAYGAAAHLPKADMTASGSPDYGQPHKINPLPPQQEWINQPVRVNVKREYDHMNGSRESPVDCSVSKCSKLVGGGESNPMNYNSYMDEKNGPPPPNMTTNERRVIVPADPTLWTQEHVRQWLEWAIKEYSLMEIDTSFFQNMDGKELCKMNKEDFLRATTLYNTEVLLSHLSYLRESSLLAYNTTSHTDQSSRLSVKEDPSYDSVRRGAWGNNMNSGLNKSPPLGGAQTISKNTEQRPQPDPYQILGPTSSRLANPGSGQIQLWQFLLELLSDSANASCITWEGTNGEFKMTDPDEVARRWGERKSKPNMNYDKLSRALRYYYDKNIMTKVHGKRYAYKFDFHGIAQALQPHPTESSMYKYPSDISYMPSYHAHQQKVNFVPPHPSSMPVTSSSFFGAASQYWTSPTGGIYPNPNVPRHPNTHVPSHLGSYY
In short, it runs like this: (§1)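 Yeast served to express human transcription factors as GST fusions, which were then captured on glutathione beads and labelled with DNA barcodes. Pooled with a tag-only sample, they were incubated with 200 nmole of a 16-mer random double-stranded DNA library for 30 min at room temperature in Tris/NaCl/DTT/glycerol buffer, washed, crosslinked with 0.1% formaldehyde, ligated by proximity, amplified by PCR and sequenced. Dividing each hexamer's read frequency for a factor by its frequency for the tag-only sample gives the binding signal.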

In assay [2] the target is T2, ELK1 (Homo sapiens, UniProt P19419 1-428).
T2 sequence: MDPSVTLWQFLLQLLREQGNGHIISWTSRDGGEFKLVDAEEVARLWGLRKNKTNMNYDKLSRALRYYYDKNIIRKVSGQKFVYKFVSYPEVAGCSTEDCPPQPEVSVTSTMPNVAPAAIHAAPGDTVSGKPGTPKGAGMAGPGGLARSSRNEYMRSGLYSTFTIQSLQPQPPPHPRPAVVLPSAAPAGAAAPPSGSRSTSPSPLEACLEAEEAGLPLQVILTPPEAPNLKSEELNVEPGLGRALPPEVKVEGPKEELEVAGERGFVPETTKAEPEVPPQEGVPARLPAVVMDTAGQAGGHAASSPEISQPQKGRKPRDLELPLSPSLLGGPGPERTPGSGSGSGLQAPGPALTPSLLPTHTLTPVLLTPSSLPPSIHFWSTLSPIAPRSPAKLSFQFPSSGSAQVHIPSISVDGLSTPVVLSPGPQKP
The method in brief:
as §1

In assay [3] the target is T3, GABPA (Homo sapiens, UniProt Q06546 1-454).
T3 sequence: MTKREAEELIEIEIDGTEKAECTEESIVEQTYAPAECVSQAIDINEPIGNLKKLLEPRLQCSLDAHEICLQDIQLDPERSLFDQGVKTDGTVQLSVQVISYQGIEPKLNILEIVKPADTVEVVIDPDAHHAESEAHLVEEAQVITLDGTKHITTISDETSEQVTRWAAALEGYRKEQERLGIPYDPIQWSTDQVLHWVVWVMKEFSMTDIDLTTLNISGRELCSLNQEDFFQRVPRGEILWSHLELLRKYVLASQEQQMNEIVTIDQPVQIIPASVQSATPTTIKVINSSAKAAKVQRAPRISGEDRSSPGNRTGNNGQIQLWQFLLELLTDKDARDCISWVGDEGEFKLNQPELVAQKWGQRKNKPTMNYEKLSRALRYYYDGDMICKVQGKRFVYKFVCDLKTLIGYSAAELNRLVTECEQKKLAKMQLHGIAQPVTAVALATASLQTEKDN
The method in brief:
as §1

In assay [4] the target is T4, ERG (Homo sapiens, UniProt P11308 1-479).
T4 sequence: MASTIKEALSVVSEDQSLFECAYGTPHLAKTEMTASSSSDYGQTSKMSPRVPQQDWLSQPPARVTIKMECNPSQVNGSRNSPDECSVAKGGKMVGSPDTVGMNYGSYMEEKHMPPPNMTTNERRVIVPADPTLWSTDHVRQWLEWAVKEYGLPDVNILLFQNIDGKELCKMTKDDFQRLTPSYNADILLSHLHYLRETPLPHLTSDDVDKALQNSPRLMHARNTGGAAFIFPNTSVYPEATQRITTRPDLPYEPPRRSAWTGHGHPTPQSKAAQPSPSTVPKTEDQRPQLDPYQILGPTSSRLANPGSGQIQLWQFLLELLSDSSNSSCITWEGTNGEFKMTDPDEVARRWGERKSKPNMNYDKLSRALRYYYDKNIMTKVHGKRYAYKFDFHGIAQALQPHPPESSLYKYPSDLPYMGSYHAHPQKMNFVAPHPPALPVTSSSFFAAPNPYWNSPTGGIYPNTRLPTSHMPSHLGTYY
The method in brief:
as §1

Assay [5] addresses ELF1 (Homo sapiens, UniProt P32519 1-619). The method in brief:
as §1

Assay [6] has as its target T5, EHF (Homo sapiens, UniProt Q9NZC4 1-300).
T5 sequence: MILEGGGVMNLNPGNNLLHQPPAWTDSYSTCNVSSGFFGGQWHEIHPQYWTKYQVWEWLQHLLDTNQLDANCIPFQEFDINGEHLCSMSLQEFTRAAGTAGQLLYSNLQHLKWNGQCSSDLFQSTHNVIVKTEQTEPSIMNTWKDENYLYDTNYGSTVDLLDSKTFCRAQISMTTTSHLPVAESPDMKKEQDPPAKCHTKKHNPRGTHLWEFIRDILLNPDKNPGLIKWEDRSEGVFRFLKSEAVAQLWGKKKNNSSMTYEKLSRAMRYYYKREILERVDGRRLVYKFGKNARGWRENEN
In short, it runs like this:
as §1

The target of assay [7] is SPI1 (Homo sapiens, UniProt P17947 1-270). In short, it runs like this: as §1
Assay [8] has as its target SPIB (Homo sapiens, UniProt Q01892 1-262). The method in brief:
as §1

The target in assay [9] is T6, ELK3 (Homo sapiens, UniProt P41970 1-407).
T6 sequence: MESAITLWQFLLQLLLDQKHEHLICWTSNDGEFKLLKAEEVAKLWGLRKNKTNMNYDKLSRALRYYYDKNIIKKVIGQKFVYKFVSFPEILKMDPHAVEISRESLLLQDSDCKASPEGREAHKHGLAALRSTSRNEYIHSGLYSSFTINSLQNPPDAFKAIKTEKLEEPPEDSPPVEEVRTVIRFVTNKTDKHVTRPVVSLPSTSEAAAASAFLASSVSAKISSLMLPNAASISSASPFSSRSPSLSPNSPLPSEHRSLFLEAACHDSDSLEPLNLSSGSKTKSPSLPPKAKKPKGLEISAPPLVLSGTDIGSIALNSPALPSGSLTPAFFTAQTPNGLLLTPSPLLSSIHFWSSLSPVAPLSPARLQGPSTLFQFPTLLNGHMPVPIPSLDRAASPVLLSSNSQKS
The method in brief: as §1

ELF1, sequence (P32519 whole entry): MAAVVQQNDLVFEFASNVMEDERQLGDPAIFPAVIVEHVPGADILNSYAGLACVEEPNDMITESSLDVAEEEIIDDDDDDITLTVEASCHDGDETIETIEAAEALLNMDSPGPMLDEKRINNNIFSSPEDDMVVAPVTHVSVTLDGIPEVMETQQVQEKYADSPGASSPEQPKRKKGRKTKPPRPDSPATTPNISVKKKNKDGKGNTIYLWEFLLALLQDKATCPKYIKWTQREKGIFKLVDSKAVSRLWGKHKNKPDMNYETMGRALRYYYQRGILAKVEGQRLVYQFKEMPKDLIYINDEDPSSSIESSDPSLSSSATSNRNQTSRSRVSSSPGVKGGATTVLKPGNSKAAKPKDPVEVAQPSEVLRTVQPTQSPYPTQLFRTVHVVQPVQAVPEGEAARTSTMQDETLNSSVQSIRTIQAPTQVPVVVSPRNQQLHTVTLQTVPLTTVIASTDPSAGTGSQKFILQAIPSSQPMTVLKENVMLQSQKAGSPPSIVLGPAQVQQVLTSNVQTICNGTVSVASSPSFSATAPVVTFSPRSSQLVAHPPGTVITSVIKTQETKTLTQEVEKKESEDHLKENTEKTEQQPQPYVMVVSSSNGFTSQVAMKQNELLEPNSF
SPIB, sequence (Q01892 whole entry): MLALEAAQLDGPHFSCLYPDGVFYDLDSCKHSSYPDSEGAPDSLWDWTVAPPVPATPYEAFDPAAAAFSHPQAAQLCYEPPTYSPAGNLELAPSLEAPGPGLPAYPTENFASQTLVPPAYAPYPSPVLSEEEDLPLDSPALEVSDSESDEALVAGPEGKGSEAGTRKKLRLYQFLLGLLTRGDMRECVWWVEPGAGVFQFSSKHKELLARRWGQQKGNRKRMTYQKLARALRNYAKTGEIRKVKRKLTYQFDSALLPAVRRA

Consider AAATTT, for which the binding signal is 1.31 fold enrichment (6-mer frequency, TF over GST control) in assay [1]; 1.31 fold enrichment (6-mer frequency, TF over GST control) in [2]; 1.26 fold enrichment (6-mer frequency, TF over GST control) in assay [3]; 1.3 fold enrichment (6-mer frequency, TF over GST control) in [4]; 1.25 fold enrichment (6-mer frequency, TF over GST control) in assay [5]; 1.33 fold enrichment (6-mer frequency, TF over GST control) in assay [6]. Further, the binding signal in [7] was 1.22 fold enrichment (6-mer frequency, TF over GST control); in assay [8] it was 1.45 fold enrichment (6-mer frequency, TF over GST control); in [9], 1.28 fold enrichment (6-mer frequency, TF over GST control).

For TTCAAC, the binding signal in assay [1] is 1.3 fold enrichment (6-mer frequency, TF over GST control); in [2], 1.31 fold enrichment (6-mer frequency, TF over GST control); in [3], 1.24 fold enrichment (6-mer frequency, TF over GST control); in [4], 1.26 fold enrichment (6-mer frequency, TF over GST control); in assay [5], 1.33 fold enrichment (6-mer frequency, TF over GST control); in [6], 1.32 fold enrichment (6-mer frequency, TF over GST control). Further, the binding signal in assay [7] is 1.28 fold enrichment (6-mer frequency, TF over GST control); in [8] it was 1.38 fold enrichment (6-mer frequency, TF over GST control); in assay [9], 1.29 fold enrichment (6-mer frequency, TF over GST control).

Turning to ACGTTT, the binding signal is 1.21 fold enrichment (6-mer frequency, TF over GST control) in assay [1]; 1.18 fold enrichment (6-mer frequency, TF over GST control) in assay [2]; 1.18 fold enrichment (6-mer frequency, TF over GST control) in assay [3]; 1.27 fold enrichment (6-mer frequency, TF over GST control) in assay [4]; 1.17 fold enrichment (6-mer frequency, TF over GST control) in [5]; 1.16 fold enrichment (6-mer frequency, TF over GST control) in assay [6]. For the same sequence, the binding signal in assay [7] is 1.12 fold enrichment (6-mer frequency, TF over GST control); in [8] it was 1.35 fold enrichment (6-mer frequency, TF over GST control); in [9], 1.2 fold enrichment (6-mer frequency, TF over GST control).

For AAATTG, the binding signal in [1] was 1.2 fold enrichment (6-mer frequency, TF over GST control); in assay [2] it was 1.23 fold enrichment (6-mer frequency, TF over GST control); in assay [3] it was 1.26 fold enrichment (6-mer frequency, TF over GST control); in assay [4], 1.23 fold enrichment (6-mer frequency, TF over GST control); in [5] it was 1.22 fold enrichment (6-mer frequency, TF over GST control); in assay [6] it was 1.28 fold enrichment (6-mer frequency, TF over GST control). Also, the binding signal in [7] was 1.26 fold enrichment (6-mer frequency, TF over GST control); in assay [8] it was 1.25 fold enrichment (6-mer frequency, TF over GST control); in [9], 1.22 fold enrichment (6-mer frequency, TF over GST control).

Turning to TATCCA, the binding signal in assay [1] is 1.3 fold enrichment (6-mer frequency, TF over GST control); in [2], 1.36 fold enrichment (6-mer frequency, TF over GST control); in assay [3], 1.3 fold enrichment (6-mer frequency, TF over GST control); in [4], 1.22 fold enrichment (6-mer frequency, TF over GST control); in [5], 1.29 fold enrichment (6-mer frequency, TF over GST control); in [6], 1.26 fold enrichment (6-mer frequency, TF over GST control). Besides, the binding signal is 1.27 fold enrichment (6-mer frequency, TF over GST control) in [7]; 1.36 fold enrichment (6-mer frequency, TF over GST control) in [8]; 1.37 fold enrichment (6-mer frequency, TF over GST control) in assay [9].

On to CTCGAT, for which the binding signal in assay [1] was 1.48 fold enrichment (6-mer frequency, TF over GST control); in [2] it was 1.38 fold enrichment (6-mer frequency, TF over GST control); in [3], 1.32 fold enrichment (6-mer frequency, TF over GST control); in assay [4], 1.26 fold enrichment (6-mer frequency, TF over GST control); in assay [5], 1.49 fold enrichment (6-mer frequency, TF over GST control); in assay [6], 1.27 fold enrichment (6-mer frequency, TF over GST control). Besides, the binding signal in assay [7] was 1.36 fold enrichment (6-mer frequency, TF over GST control); in [8] it was 1.49 fold enrichment (6-mer frequency, TF over GST control); in [9] it was 1.18 fold enrichment (6-mer frequency, TF over GST control).

On to TCCGAC, for which the binding signal is 1.42 fold enrichment (6-mer frequency, TF over GST control) in assay [1]; 1.47 fold enrichment (6-mer frequency, TF over GST control) in assay [2]; 1.32 fold enrichment (6-mer frequency, TF over GST control) in assay [3]; 1.46 fold enrichment (6-mer frequency, TF over GST control) in assay [4]; 1.42 fold enrichment (6-mer frequency, TF over GST control) in [5]; 1.46 fold enrichment (6-mer frequency, TF over GST control) in assay [6]. Further, the binding signal in assay [7] is 1.37 fold enrichment (6-mer frequency, TF over GST control); in assay [8], 1.46 fold enrichment (6-mer frequency, TF over GST control); in [9], 1.56 fold enrichment (6-mer frequency, TF over GST control).
